Measured values from PubChem BioAssay AID1159580 (chemical genetic matrix, 2015).
Several values for one entry are separate records, joined by “and”; a condition that tells them apart may be missing. Equal entries are not always repeated. Hit rate of the full screen: of about 5,500 compounds, about 2,000 (36%) were called active. About 18% were inconclusive and are not listed. Rule as the data show it: active = normalized growth mostly below about 0.91 (no sharp cut-off); inconclusive = no clear call, values can overlap the other calls; inactive = mostly above about 0.92. Some of the results follow.

Assay: chemical genetic growth profiling, strain panel (AID 1159580);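 also: tested at 20 µM; growth read once vehicle control cultures reached saturation at 30 °C; 1 = growth at the plate median or of vehicle wells; lower values mean less growth of the strain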
Conditions: S. cerevisiae deletion strains, growth OD

Measured: normalized growth

NC(=O)N/N=C\c1ccc([N+](=O)[O-])o1
inactive: locus YAL021C, strain ccr4, hits give low values 0.987 | locus YAL026C, strain drs2, hits give low values 0.988 | locus YAL030W, strain snc1, hits give low values 1 | locus YBL061C, strain skt5, hits give low values 0.997 | locus YBR009C, strain hhf1, hits give low values 0.978 | locus YBR021W, strain FUR4, hits give low values 1.02 | locus YBR023C, strain chs3, hits give low values 0.996 | locus YBR171W, strain sec66, hits give low values 1.01 | locus YBR229C, strain ROT2, hits give low values 0.997 | locus YBR231C, strain swc5, hits give low values 0.993 | locus YBR279W, strain paf1, hits give low values 0.995 | locus YCL011C, strain gbp2, hits give low values 0.986 | locus YCL016C, strain dcc1, hits give low values 0.992 | locus YCL029C, strain bik1, hits give low values 0.99 | locus YCL061C, strain MRC1, hits give low values 1.01 | locus YCL069W, strain vba3, hits give low values 1 | locus YCR088W, strain abp1, hits give low values 0.972 | locus YDL005C, strain med2, hits give low values 0.989 | locus YDL035C, strain GPR1, hits give low values 1.01 | locus YDL040C, strain nat1, hits give low values 0.995 | locus YDL074C, strain BRE1, hits give low values 1.08 | locus YDL101C, strain DUN1, hits give low values 0.993 | locus YDL134C, strain PPH21, hits give low values 1 | locus YDL185W, strain tfp1, hits give low values 0.963 | locus YDL192W, strain arf1, hits give low values 0.99 | locus YDR001C, strain nth1, hits give low values 0.991 | locus YDR069C, strain doa4, hits give low values 0.975 | locus YDR101C, strain arx1, hits give low values 0.977 | locus YDR137W, strain rgp1, hits give low values 1.04 | locus YDR159W, strain sac3, hits give low values 0.993 | locus YDR162C, strain NBP2, hits give low values 1.01 | locus YDR195W, strain ref2 0.967 | locus YDR297W, strain sur2, hits give low values 0.991 | locus YDR318W, strain mcm21, hits give low values 0.983 | locus YDR334W, strain swr1, hits give low values 0.992 | locus YDR335W, strain msn5, hits give low values 0.999 | locus YDR388W, hits give low values 0.984 | locus YDR392W, strain spt3, hits give low values 0.925 | locus YDR502C, strain sam2, hits give low values 0.978 | locus YEL003W, strain gim4, hits give low values 1 | locus YEL037C, strain rad23, hits give low values 1 | locus YEL061C, strain CIN8 (second series), hits give low values 1 | locus YEL061C, strain CIN8, hits give low values 1.02 | locus YER015W, strain faa2, hits give low values 0.962 | locus YER016W, strain bim1, hits give low values 0.968 | locus YER110C, hits give low values 0.966 | locus YER111C, strain swi4, hits give low values 1.01 | locus YER155C, strain BEM2 (second series), hits give low values 0.962 | locus YER155C, strain BEM2, hits give low values 0.994 | locus YER167W, strain BCK2, hits give low values 1 | locus YFR010W, strain ubp6, hits give low values 0.985 | locus YGL078C, strain dbp3, hits give low values 0.995 | locus YGL086W, strain mad1, hits give low values 0.971 | locus YGL167C, strain pmr1, hits give low values 0.994 | locus YGL173C, strain kem1, hits give low values 1.01 | locus YGL227W, strain vid30, hits give low values 1.01 | locus YGL240W, strain doc1, hits give low values 0.952 | locus YGL248W, strain PDE1, hits give low values 0.999 | locus YGL253W, strain hxk2, hits give low values 1.01 | locus YGR135W, strain pre9, hits give low values 0.989 | locus YGR229C, strain SMI1, hits give low values 1.07 | locus YGR252W, strain gcn5, hits give low values 0.951 | locus YHR013C, strain ard1, hits give low values 1.01 | locus YHR027C, strain rpn1, hits give low values 0.988 | locus YHR030C, strain SLT2, hits give low values 0.992 and 0.97 | locus YHR079C, strain IRE1 (second series), hits give low values 0.978 | locus YHR079C, strain IRE1, hits give low values 0.96 | locus YHR094C, strain hxt1, hits give low values 0.982 | locus YHR129C, strain ARP1, hits give low values 0.999 | locus YHR142W, strain chs7, hits give low values 1.02 | locus YHR200W, strain rpn10, hits give low values 0.989 | locus YIL066C, strain RNR3, hits give low values 1.01 | locus YIL073C, strain SPO22, hits give low values 0.975 | locus YIL125W, strain kgd1, hits give low values 0.983 | locus YIR030C, strain dcg1, hits give low values 0.989 | locus YJL092W, strain hpr5, hits give low values 0.997 | locus YJL095W, strain BCK1 (second series), hits give low values 0.992 | locus YJL095W, strain BCK1, hits give low values 0.985 and 0.968 | locus YJL115W, strain asf1, hits give low values 1.02 | locus YJL129C, strain trk1, hits give low values 1.05 | locus YJL134W, strain LCB3, hits give low values 1 | locus YJL154C, strain vps35, hits give low values 0.992 | locus YJL164C, strain tpk1, hits give low values 0.966 | locus YJL166W, strain qcr8, hits give low values 0.984 | locus YJL168C, strain set2, hits give low values 0.979 | locus YJL187C, strain SWE1 (second series), hits give low values 0.998 | locus YJL187C, strain SWE1, hits give low values 0.996 | locus YJR043C, strain POL32, hits give low values 0.977
